Whole data set: some 110,000 compounds, median “z-score” near -0.1, cut for the highest 2% near 2. The list comes from a sample in which the highest values are over-represented; it also holds similar structures and randomly drawn compounds. The source made the active and inactive calls.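 The calls were made as follows: active = z-score in the third read window above 3 or below -3; inactive = the rest.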

In the assay the target is Metabotropic glutamate receptor 8 (Rattus norvegicus) (UniProt P70579). Nature of the assay: mGluR8 Gi/Go-coupled signaling modulation – cell-based, rat, thallium flux, HTS, primary screen (AID 488969). As to conditions: HEK293 rat mGluR8, GIRK (G protein-gated inwardly rectifying potassium channel) thallium flux, FluoZin2; at 10 µM; stronger effect = higher value; submaximal glutamate (EC20) added with thallium.
Sequence of Metabotropic glutamate receptor 8 (Rattus norvegicus) (P70579 whole entry, looked up): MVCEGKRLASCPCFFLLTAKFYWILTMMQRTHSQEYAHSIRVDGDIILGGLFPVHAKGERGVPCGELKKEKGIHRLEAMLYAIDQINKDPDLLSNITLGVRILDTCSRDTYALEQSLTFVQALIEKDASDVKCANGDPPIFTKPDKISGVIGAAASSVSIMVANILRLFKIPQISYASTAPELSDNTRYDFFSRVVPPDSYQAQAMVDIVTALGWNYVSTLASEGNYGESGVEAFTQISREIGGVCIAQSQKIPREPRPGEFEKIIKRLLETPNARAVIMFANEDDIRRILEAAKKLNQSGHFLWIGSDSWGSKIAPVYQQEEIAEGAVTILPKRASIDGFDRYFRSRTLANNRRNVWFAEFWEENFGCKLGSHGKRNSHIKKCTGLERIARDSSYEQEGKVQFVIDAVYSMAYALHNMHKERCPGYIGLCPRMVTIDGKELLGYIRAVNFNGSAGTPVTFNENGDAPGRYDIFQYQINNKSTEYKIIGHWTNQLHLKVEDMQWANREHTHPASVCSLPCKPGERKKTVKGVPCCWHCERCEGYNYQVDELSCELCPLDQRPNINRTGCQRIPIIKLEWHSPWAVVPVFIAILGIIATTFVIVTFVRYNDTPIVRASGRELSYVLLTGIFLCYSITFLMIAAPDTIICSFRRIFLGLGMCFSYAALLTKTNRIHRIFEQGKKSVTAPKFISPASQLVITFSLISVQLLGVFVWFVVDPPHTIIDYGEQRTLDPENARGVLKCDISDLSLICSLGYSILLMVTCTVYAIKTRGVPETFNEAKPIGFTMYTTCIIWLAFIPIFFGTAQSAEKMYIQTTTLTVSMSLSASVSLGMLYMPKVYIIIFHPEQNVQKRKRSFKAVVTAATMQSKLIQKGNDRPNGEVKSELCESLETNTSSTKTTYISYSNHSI
The molecule `Cc1c(C(=O)OC(C)C)sc(NC(=O)C2CCCO2)c1C(=O)OC(C)C` (centres undefined) gave a z-score of -0.0386.
Under `CCc1ccc(N=c2c([N+](=O)[O-])nn(-c3ccccc3)n2O)cc1` stands -0.133; under `Cc1cs/c(=N\N=C\c2cccc([N+](=O)[O-])c2)n1Cc1ccco1`, 5.13 (active); under `O=C(NC(=S)N(CCc1ccccc1)CCc1ccccc1)c1ccco1`, -1.87.
Take `Cc1ccc(NCCC(=O)c2ccc(Cl)cc2)cc1`: the z-score came out at -0.27.
`O=C(O)CCCCCNc1nc(=S)[nH]c2ccccc12`: the z-score is 0.209.
Under `CCOc1ccc(-n2c(SCc3nc(-c4cccs4)no3)nnc2-c2ccncc2)cc1` stands 7.31 (active); under `Cc1ccc(CNC(=O)COc2ccccc2-c2ccccc2)cc1`, -0.0564.
For the molecule `Cc1csc(NC(=O)CSc2ncc(-c3ccccc3)[nH]2)n1`, the z-score is 0.148.
With `CSC1=NSC2=NC(=O)/C(=C/c3coc4ccccc4c3=O)C(=N)N12` the figure was 10.4 (active); with `CC(=O)Nc1nc(=S)ss1`, 0.468; with `CC(C)n1c(O)c(N=Nc2ccccn2)c2ccccc21`, 2.21.
Under `Cn1ccc(C(=O)N2CCCc3ccccc32)n1` stands -0.0997; under `O=C(COC(=O)c1ccc(-c2nnc(-c3ccccc3)o2)cc1)c1ccccc1`, -0.145.
With `Cc1ccc(-n2ncc3c(SCc4ccccc4)ncnc32)cc1` the figure was 2.51; with `O=C1Nc2ccccc2C12OCC1(CO2)COC2(OC1)C(=O)Nc1ccccc12` (centres undefined), 3.45 (active); with `COc1nnc(-c2ccc(N3CCCCC3)c(NC(=O)C3CCCCC3)c2)c2ccccc12`, -0.3.
`CCC(=O)Nc1cc2nn(-c3ccccc3)nc2cc1Cl` returned a z-score of 0.0874.
Molecule `O=C(Cc1ccc(Cl)cc1)Nc1cccc(S(=O)(=O)Nc2ccccc2F)c1` had a z-score of 0.371.
Molecule `Cc1ccc(C(=O)Nc2nnc(-c3ccco3)o2)cc1C` showed a z-score of 0.973.
Under `CCc1ccc2[nH]c(O)c(N=Nc3nc(-c4ccccc4)cs3)c2c1` stands 2.89; under `Cc1cc(C)c2nc(NC(=O)C3CCCO3)sc2c1` (centres undefined), 0.217; under `CCOC(=O)CSc1cc(CSc2ccccc2)nc(-c2ccccc2)n1`, 4.85 (active).
Under `CCCCNC(=O)CSc1nc2cc(OC)c(OC)cc2c(=O)n1Cc1ccc(OC)cc1` stands -0.298.
In turn, `CSc1ccc(/C=N/NC(=O)c2sccc2C)cc1` gave a z-score of -0.312.
Take `COc1ccc(S(=O)(=O)N(CC(=O)N2CCN(C)CC2)c2ccc(C)cc2)cc1OC`: the z-score is 0.277.
With `Cc1nn(-c2ccc(C(F)(F)F)cn2)c(C)c1Oc1ccccc1O` the figure was 2.25; with `O=[N+]([O-])c1ccc(NC(=S)NCCc2ccc(F)cc2)cc1`, 1.65; with `Cc1ccc(-n2cc(-c3ccc([N+](=O)[O-])cc3)[nH]c2=S)c(C)c1`, 2.99.
With `O=C1c2ccccc2C(Nc2ccc(S(=O)(=O)N3CCOCC3)cc2)N1c1ccccn1` (centres undefined) the figure was -0.244; with `CCOC(=O)CC(=O)Nc1ccc(C)cc1`, -0.33; with `O=C(NNc1ccccc1Br)C(=O)n1ccc2ccccc21`, 2.23.
With `O=C(Nc1ccc(Cl)c(Cl)c1)Nc1cc(S(=O)(=O)N2CCOCC2)ccc1N1CCCC1`, the z-score was 0.00467.
Take `Cc1ccc(S(=O)(=O)N2CCCCC2)cc1NC(=O)COC(=O)Cc1ccc(Cl)cc1`: the z-score was -0.0868.
Turning to `c1cncc(C(c2nnnn2C2CCCC2)N2CCN(Cc3ccc4c(c3)OCO4)CC2)c1` (centres undefined), the z-score is 0.0897.
Under `CN=Cc1nc(-c2ccccc2)oc1O` stands 1.62; under `COc1ccc(NC(=O)CN2C(=O)C(C)Oc3ccccc32)cc1` (centres undefined), -0.12; under `CCCn1cc(NC(=O)c2cc(-c3ccccc3)on2)cn1`, 13 (active).
In the case of `Cc1cc(NC(=O)/C=C/c2ccccc2Cl)n(-c2nc3ccccc3[nH]2)n1`, the z-score is 0.0437.
Under `Cc1ccc2c(CC(=O)NNC(=O)c3ccccc3)coc2c1` stands -0.29.
With `CCn1c(-c2cc(-c3ccc(OC(C)C)cc3)nc3ccccc23)n[nH]c1=S` the figure was 1.25.
Molecule `Cc1sc(NC(=O)c2ccc(Br)s2)c(C(N)=O)c1C` displayed a z-score of 0.0217.
With `CCCCn1nnc(NC(=S)NC(=O)c2cccs2)n1` the figure was 0.0688; with `CCN1CCN(C(=O)c2cc3sccc3n2CC(=O)c2ccccc2)CC1`, -0.119; with `C=CCNCCCOc1ccc(C)cc1Br`, 0.425.
For the molecule `Cc1cccc(-n2nc3c([n+]2[O-])CCc2nonc2-3)c1C`, the z-score is -0.912.
Under `O=C(NCCSCc1ccco1)Nc1ccc(Cl)cc1` stands 0.159; under `CCOC(=O)c1c(NC(=S)Nc2ccc(OC)cc2)sc2c1CCC2`, 0.905.
The molecule `Cc1ccc(OCC(=O)Nc2ccc(S(=O)(=O)Nc3onc(C)c3C)cc2)cc1` registered a z-score of 0.0571.
Under `CCCCN(CC)CCCNC(=O)CC1Nc2ccccc2NC1=O` (centres undefined) stands 0.0522; under `O=C(NC(=S)N1CCOCC1)c1ccc([N+](=O)[O-])cc1`, 0.875; under `CCOCCn1c(=NC(=O)c2cc3ccccc3oc2=O)sc2cc(S(N)(=O)=O)ccc21`, -0.105.
With `O=C(c1ccc2c(=O)n(Cc3ccco3)c(=S)[nH]c2c1)N1CCN(Cc2ccccc2)CC1` the figure was 0.611; with `Cn1c(SCCOc2ccccc2Cl)nnc1-c1cccs1`, -0.314.
Under `CCn1c(-c2ccc(-c3ccccc3)cc2)c[nH]c1=S` stands 3.86 (active); under `O=C(CSCCc1ccccn1)Nc1ccc(Br)cn1`, -0.0969; under `COc1ccc(CN2CCNC(=O)C2CC(=O)O)cc1OC` (centres undefined), 3.61 (active).
In the case of `O=[N+]([O-])c1ccc2c(c1)C(N1CCOCC1)/C(=C/COc1ccc3ccccc3c1Br)O2` (centres undefined), the z-score is -0.0823.
Under `Cc1ccc(C)c(OCC(=O)Nc2nc3ccc([N+](=O)[O-])cc3s2)c1` stands 0.0186; under `Cc1ccc2nc(NC(=S)NC(=O)c3cccs3)sc2c1`, 4.64 (active).
Under `Cc1ccc(C(=O)NC(=S)Nc2ccccc2C(F)(F)F)c(C)c1` stands 0.996.
In the case of `N#Cc1c(-c2ccncc2)c2c([nH]c1=S)CCCC2`, the z-score was -0.164.
As for `CC(NS(=O)(=O)c1ccc(Cl)cc1)C(=O)NCc1ccco1` (centres undefined), the z-score worked out at 0.0263.
On to `Cc1nn(CC(=O)Nc2ccc(S(=O)(=O)N(C)C)cc2)c(C)c1[N+](=O)[O-]`, for which the z-score was found to be -0.0283.
With `CCN(CC)C(=O)Oc1ccc2cc(Br)ccc2c1` the figure was 0.935; with `CCOC(=O)N1CCN(CC(=O)N2c3ccccc3CC2C)CC1` (centres undefined), -0.746.
In the case of `Cc1ccc2oc(-c3cccc(NC(=O)c4cc(-n5cnnc5)ccc4Cl)c3)nc2c1`, the z-score was determined as -0.0315.
With `COc1cc(NS(=O)(=O)c2ccc(Br)s2)cc(OC)c1` the figure was 0.398.
On to `CC1(C)CC(=S)Nc2ccccc2S1`, for which the z-score is 7.97 (active).
With `COc1cccc(NC(=O)N(Cc2cc3cc(C)cc(C)c3[nH]c2=O)CC2COCCO2)c1` (centres undefined) the figure was -0.438.
With `Cc1nn(C)c(C)c1CN(C)C(=O)c1nn2c(c1Br)NC(c1cccs1)CC2C(F)(F)F` (centres undefined) the figure was 2.24; with `Cc1ccc(-c2csc(NC(=S)NC(=O)c3cccs3)n2)cc1`, -0.267; with `CCCCn1c(-c2csc3c2CCCC3)n[nH]c1=S`, 6.19 (active).
With `Fc1ccc2[nH]c3c(NCCN4CCOCC4)ncnc3c2c1` the figure was 0.07; with `CC(=O)Nc1nc(-c2cccs2)cs1`, -0.281; with `CC(NC(=S)Nc1ccccc1OC(F)F)C(C)(C)C` (centres undefined), -0.263.
For the molecule `O=c1[nH]cnc2scc(-c3ccc(F)cc3)c12`, the z-score was -0.0775.
With `CCOC(=O)C1(C)NC(c2ccco2)C2C(=O)N(c3ccc(C)cc3)C(=O)C21` (centres undefined) the figure was 0.153; with `O=C(NCC1CCCO1)C(c1cccs1)N(Cc1ccccc1Cl)C(=O)c1ccc(-c2ccccc2)[nH]1` (centres undefined), 2.14; with `Cc1ccc(Cl)cc1NC1=C/C(=N\S(=O)(=O)c2cccs2)c2ccccc2C1=O`, -0.209.
Under `N#Cc1c(N)nc2c(c1-c1ccncc1)CCCC2` stands -0.232.
Consider `COCCN(CCOC)C(=O)CCn1c(=O)oc2ccccc21`, for which the z-score is 0.976.
Molecule `Cc1c(C(=O)NCCc2ccc3c(c2)OCCO3)oc2ccccc12` registered a z-score of -0.63.
`O=C(c1cccs1)N1N=C(c2ccccc2)CC1c1ccccc1` (centres undefined) showed a z-score of -0.101.
With `CCC1(O)CC(C(=O)OC)=NN1C(=O)c1ccccc1` (centres undefined), the z-score is 0.602.
Turning to `CC(=O)c1c(C)[nH]c(C(=O)CSc2ncnc3sc(-c4ccccc4)cc23)c1C`, the z-score is 5.38 (active).
In turn, `CCOC(=O)c1ccc(NC(=O)C2=C(C)Nc3nc(CCCO)nn3C2c2cccc(C)c2)cc1` (centres undefined) displayed a z-score of 0.0656.
With `O=C(NC(=S)N1CCOCC1)C12CC3CCC(CC(C3)C1)C2`, the z-score was determined as 0.454.
With `COC(=O)NNC(=O)c1cccc(C)c1`, the z-score was -0.067.
With `CCSc1nnc(NC(=O)C2CCN(S(=O)(=O)c3ccccc3C(F)(F)F)CC2)s1` the figure was -0.565; with `COc1ccc(Cc2nnc(N)s2)cc1`, -0.0129.
Under `Cc1cc([N+](=O)[O-])ccc1NC(=O)Cc1ccc(F)cc1` stands -0.108; under `Cc1ccc(CCSc2ccc(C(C)C)cc2)cn1`, -0.399; under `Cc1cccc2c(=O)cc(C)n(Cc3ccccc3)c12`, -0.148.
`Cc1ccccc1Cn1cc(NC(=O)c2nc3ncccn3n2)cn1` came in with a z-score of 2.77.
Molecule `O=C(Nc1ccc(Cl)c(Cl)c1)Nc1nnc(CC2=CCCCC2)s1` displayed a z-score of 0.0021.
Regarding `CCOC(=O)c1cc(-c2ccc(OC)cc2)nc2c1c(C)nn2CCC#N`, the z-score is -0.93.
With `O=C(NC1(C(F)(F)F)NC(=O)N(Cc2cccnc2)C1=O)c1ccc(F)cc1` (centres undefined) the figure was 0.269; with `COc1ccc(CCNC(=O)C2CCN(S(=O)(=O)c3ccc(OC)c(OC)c3)CC2)cc1`, -0.362; with `CC(C)(Oc1ccc(Cl)cc1)C(=O)N1CCN(c2ccccn2)CC1`, -0.0555.
On to `O=C(OCc1ccc([N+](=O)[O-])cc1)C1CCN(S(=O)(=O)c2ccccc2)CC1`, for which the z-score was determined as -0.136.
Under `NC(=O)CSc1nc(O)cc(=O)n1-c1ccccc1` stands 0.418.
Consider `COC(=O)Nc1ccc(S(=O)(=O)Nc2ccccc2F)cc1`, for which the z-score was 0.00713.
Molecule `COc1ccccc1OCCCOc1c(C)cc(C)cc1Br` had a z-score of -0.185.
Under `CC(C)[C@H](NC(=O)c1ccccc1F)C(=O)Nc1nc2c(s1)CCCC2` stands 2.3; under `COCCN=c1scc(-c2cc(OC)ccc2OC)n1/N=C/c1c[nH]c2ccccc12`, -0.343.
As for `CC(=O)NCCOc1ccc2oc3ccccc3c2c1`, the z-score was -0.506.
Turning to `CCN(CC)CCCNc1oc(-c2cccc(Cl)c2)nc1C#N`, the z-score was 1.31.
`O=C1Cc2ccccc2Sc2ccc(Cl)cc21` displayed a z-score of -0.097.

For the origin of these results see PubChem BioAssay AID488969 (Vanderbilt High Throughput Screening Facility, 2010).
